# Results as given in paper PMC7862700, “An all-to-all approach to the identification of sequence-specific readers for epigenetic DNA modifications on cytosine”.
# Key:
# Assay in all cases: DAPPL (digital affinity profiling via proximity ligation, sequencing); 10 mM Tris-HCl pH 7.5, 50 mM NaCl, 1 mM DTT, 4% glycerol, room temperature, 30 min; GST-TFs on glutathione beads, 16-mer random dsDNA library, 0.1% formaldehyde crosslink after washing; high values mean tight binding
# FLI1 = biological target: T1, FLI1 (Homo sapiens, UniProt Q01543 1-452); details: protein: recombinant; tags: N-terminal GST; dsDNA, one strand shown
# T1 sequence: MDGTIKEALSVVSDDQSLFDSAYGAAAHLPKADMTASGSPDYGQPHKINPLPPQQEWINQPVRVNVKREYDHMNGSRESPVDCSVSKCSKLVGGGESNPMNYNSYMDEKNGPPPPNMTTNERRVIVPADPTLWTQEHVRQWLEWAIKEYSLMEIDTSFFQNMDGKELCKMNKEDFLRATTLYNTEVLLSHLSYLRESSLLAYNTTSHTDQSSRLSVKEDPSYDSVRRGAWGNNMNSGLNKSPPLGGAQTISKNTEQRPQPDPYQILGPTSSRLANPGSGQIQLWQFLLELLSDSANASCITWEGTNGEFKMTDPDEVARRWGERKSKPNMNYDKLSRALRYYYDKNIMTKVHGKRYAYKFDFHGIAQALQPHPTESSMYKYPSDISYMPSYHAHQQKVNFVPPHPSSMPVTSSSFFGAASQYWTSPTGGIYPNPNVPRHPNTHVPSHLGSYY
# Summary of the method: (§1)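 After expression in yeast as GST fusions, human transcription factors were bound to glutathione beads, DNA-barcoded and mixed with a tag-only sample. The pools were incubated with 200 nmole of a 16-mer random double-stranded DNA library in Tris/NaCl/DTT/glycerol buffer (30 min, room temperature), washed and crosslinked with 0.1% formaldehyde. Proximity ligation with BsaI/T4 ligase ran for 1 h at 37 °C, before PCR amplification and sequencing on an Illumina NextSeq500. Binding signal is a hexamer's read frequency for a factor divided by its frequency for the tag-only sample.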
# ELK1 = biological target: T2, ELK1 (Homo sapiens, UniProt P19419 1-428); details: protein: recombinant; tags: N-terminal GST; dsDNA, one strand shown
# T2 sequence: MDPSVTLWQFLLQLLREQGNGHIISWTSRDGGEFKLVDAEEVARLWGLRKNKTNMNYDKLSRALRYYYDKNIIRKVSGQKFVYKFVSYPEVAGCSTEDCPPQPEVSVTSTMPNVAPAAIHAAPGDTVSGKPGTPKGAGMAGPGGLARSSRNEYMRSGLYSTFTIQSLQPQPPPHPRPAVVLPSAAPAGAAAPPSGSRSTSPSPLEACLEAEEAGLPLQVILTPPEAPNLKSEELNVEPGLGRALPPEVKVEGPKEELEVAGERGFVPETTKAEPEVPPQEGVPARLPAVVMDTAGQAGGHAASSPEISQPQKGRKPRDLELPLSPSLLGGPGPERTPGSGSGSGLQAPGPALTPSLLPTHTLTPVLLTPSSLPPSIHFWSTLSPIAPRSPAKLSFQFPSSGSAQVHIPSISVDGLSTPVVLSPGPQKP
# Summary of the method: as §1
# GABPA = biological target: T3, GABPA (Homo sapiens, UniProt Q06546 1-454); details: protein: recombinant; tags: N-terminal GST; dsDNA, one strand shown
# T3 sequence: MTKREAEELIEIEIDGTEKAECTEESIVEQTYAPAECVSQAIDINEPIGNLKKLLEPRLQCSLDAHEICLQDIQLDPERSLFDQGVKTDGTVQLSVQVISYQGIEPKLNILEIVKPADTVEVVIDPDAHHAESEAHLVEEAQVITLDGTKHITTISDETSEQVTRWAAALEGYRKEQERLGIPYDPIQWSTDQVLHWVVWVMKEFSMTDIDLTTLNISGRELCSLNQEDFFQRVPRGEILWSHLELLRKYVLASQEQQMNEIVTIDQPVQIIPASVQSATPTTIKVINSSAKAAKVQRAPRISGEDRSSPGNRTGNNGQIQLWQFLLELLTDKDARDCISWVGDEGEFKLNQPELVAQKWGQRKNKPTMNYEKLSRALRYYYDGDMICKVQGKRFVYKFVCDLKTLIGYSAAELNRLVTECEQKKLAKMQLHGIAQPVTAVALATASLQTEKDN
# Summary of the method: as §1
# ERG = biological target: T4, ERG (Homo sapiens, UniProt P11308 1-479); details: protein: recombinant; tags: N-terminal GST; dsDNA, one strand shown
# T4 sequence: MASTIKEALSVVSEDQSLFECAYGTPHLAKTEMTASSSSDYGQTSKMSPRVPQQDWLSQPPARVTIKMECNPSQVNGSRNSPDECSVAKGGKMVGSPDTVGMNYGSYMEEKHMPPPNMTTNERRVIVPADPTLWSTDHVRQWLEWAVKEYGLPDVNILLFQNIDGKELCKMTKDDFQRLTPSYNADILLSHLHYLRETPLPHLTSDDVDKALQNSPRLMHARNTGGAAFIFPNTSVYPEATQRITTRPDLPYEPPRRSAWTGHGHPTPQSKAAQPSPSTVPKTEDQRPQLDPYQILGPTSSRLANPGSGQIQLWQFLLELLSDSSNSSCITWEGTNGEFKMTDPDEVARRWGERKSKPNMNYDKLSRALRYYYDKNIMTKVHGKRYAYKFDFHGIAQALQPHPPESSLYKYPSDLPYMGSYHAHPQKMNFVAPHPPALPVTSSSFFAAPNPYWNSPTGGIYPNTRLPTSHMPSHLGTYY
# Summary of the method: as §1
# ELF1 = ELF1 (Homo sapiens, UniProt P32519 1-619); details: protein: recombinant; tags: N-terminal GST; dsDNA, one strand shown
# Summary of the method: as §1
# EHF = biological target: T5, EHF (Homo sapiens, UniProt Q9NZC4 1-300); details: protein: recombinant; tags: N-terminal GST; dsDNA, one strand shown
# T5 sequence: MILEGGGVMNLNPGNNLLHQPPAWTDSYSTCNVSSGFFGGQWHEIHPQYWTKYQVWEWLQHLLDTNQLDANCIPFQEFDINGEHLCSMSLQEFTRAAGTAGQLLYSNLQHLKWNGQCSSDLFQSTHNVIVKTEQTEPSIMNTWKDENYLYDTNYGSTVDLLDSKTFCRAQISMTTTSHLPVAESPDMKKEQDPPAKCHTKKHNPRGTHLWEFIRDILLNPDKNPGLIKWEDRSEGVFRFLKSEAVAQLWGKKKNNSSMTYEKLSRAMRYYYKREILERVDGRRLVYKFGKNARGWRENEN
# Summary of the method: as §1
# SPI1 = SPI1 (Homo sapiens, UniProt P17947 1-270); details: protein: recombinant; tags: N-terminal GST; dsDNA, one strand shown
# Summary of the method: as §1
# SPIB = SPIB (Homo sapiens, UniProt Q01892 1-262); details: protein: recombinant; tags: N-terminal GST; dsDNA, one strand shown
# Summary of the method: as §1
# ELK3 = biological target: T6, ELK3 (Homo sapiens, UniProt P41970 1-407); details: protein: recombinant; tags: N-terminal GST; dsDNA, one strand shown
# T6 sequence: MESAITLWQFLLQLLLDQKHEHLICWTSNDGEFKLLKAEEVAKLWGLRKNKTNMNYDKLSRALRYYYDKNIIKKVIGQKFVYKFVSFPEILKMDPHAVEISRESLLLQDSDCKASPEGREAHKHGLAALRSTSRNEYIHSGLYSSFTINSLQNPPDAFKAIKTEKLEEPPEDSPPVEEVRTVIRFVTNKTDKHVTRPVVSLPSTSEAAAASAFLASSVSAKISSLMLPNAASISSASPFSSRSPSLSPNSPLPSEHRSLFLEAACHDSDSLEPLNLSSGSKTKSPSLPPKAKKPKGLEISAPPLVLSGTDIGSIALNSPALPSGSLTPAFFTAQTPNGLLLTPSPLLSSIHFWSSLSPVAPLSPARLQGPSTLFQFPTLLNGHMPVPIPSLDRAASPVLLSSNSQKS
# Summary of the method: as §1
# FEV = biological target: T7, FEV (Homo sapiens, UniProt Q99581 1-238); details: protein: recombinant; tags: N-terminal GST; dsDNA, one strand shown
# T7 sequence: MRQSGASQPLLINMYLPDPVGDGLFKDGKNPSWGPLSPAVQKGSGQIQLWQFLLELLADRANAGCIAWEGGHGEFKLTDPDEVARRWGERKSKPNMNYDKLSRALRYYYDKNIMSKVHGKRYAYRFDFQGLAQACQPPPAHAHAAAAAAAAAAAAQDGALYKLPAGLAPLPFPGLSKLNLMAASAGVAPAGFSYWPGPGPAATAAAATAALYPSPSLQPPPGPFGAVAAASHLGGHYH
# Summary of the method: as §1
# ETV5 = ETV5 (Homo sapiens, UniProt P41161 1-510); details: protein: recombinant; tags: N-terminal GST; dsDNA, one strand shown
# Summary of the method: as §1
# HSF1 = HSF1 (Homo sapiens, UniProt Q00613 1-529); details: protein: recombinant; tags: N-terminal GST; chain copies: 3; dsDNA, one strand shown
# Summary of the method: as §1
# SPIC = biological target: T8, SPIC (Homo sapiens, UniProt Q8N5J4 1-248); details: protein: recombinant; tags: N-terminal GST; dsDNA, one strand shown
# T8 sequence: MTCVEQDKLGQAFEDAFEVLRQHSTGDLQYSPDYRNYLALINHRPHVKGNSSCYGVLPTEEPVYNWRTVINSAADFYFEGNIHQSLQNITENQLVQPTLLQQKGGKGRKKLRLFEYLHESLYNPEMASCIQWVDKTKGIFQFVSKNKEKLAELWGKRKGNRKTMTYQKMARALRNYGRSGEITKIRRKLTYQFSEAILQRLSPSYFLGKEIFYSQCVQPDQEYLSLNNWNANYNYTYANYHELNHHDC
# Summary of the method: as §1
# ELF4 = ELF4 (Homo sapiens, UniProt Q99607 1-663); details: protein: recombinant; tags: N-terminal GST; dsDNA, one strand shown
# Summary of the method: as §1
# ELK4 = biological target: T9, ELK4 (Homo sapiens, UniProt P28324-2 1-405); details: protein: recombinant; tags: N-terminal GST; dsDNA, one strand shown
# T9 sequence: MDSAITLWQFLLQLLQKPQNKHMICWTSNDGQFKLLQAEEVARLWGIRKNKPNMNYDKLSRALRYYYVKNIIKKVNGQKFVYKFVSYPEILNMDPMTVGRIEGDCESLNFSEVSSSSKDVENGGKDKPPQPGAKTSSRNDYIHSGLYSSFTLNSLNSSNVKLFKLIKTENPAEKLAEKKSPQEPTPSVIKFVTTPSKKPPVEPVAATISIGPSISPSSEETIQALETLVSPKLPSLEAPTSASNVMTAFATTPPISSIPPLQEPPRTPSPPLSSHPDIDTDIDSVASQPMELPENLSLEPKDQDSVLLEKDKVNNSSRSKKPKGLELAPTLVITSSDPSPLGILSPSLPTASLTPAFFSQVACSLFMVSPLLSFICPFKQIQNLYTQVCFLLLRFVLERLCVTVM
# Summary of the method: as §1
# ETV2 = biological target: T10, ETV2 (Homo sapiens, UniProt O00321 1-342); details: protein: recombinant; tags: N-terminal GST; dsDNA, one strand shown
# T10 sequence: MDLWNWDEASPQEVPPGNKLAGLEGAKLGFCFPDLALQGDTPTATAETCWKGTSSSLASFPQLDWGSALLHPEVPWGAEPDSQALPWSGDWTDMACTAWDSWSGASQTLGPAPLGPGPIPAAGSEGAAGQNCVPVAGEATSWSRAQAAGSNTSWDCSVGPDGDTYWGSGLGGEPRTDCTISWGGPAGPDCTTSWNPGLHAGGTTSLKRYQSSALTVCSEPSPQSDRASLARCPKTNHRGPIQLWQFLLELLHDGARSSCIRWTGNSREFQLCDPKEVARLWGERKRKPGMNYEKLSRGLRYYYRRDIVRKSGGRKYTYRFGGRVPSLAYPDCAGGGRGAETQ
# Summary of the method: as §1
# ELF3 = biological target: T11, ELF3 (Homo sapiens, UniProt P78545 1-371); details: protein: recombinant; tags: N-terminal GST; dsDNA, one strand shown
# T11 sequence: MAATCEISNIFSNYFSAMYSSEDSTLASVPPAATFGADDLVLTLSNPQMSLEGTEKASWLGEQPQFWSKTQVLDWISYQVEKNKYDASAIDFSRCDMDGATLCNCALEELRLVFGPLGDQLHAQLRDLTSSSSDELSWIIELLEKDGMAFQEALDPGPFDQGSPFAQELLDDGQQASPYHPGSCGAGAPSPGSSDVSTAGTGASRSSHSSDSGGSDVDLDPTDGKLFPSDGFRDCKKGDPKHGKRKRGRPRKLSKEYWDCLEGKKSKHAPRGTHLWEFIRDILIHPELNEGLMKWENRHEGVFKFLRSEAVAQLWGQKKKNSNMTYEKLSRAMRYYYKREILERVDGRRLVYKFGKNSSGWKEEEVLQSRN
# Summary of the method: as §1
# ETV1 = ETV1 (Homo sapiens, UniProt P50549 1-477); details: protein: recombinant; tags: N-terminal GST; dsDNA, one strand shown
# Summary of the method: as §1
# Chain of ELF1 (P32519 whole entry): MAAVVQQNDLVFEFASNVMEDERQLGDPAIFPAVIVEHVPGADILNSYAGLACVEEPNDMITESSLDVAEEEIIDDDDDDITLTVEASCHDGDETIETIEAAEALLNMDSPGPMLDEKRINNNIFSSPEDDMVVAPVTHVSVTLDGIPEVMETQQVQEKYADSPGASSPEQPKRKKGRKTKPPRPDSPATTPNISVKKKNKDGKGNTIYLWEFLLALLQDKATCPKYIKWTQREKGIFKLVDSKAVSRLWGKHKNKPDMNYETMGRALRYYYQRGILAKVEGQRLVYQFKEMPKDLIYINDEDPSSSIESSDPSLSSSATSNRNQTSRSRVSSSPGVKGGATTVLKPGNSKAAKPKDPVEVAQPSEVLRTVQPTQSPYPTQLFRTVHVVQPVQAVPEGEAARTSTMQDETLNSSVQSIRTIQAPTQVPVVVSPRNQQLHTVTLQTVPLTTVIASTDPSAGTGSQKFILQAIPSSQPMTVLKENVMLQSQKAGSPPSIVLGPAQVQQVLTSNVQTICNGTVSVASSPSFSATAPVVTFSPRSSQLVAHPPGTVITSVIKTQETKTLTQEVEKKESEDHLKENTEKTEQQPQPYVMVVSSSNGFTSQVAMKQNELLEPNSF
# Chain of SPIB (Q01892 whole entry): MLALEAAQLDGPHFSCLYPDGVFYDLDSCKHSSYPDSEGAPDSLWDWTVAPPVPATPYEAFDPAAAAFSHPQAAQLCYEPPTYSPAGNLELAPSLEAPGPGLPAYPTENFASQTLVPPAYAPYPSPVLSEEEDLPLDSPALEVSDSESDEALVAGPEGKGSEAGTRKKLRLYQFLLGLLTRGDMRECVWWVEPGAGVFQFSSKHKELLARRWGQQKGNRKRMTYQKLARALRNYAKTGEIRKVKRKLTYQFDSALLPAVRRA
# Chain of ETV1 (P50549 whole entry): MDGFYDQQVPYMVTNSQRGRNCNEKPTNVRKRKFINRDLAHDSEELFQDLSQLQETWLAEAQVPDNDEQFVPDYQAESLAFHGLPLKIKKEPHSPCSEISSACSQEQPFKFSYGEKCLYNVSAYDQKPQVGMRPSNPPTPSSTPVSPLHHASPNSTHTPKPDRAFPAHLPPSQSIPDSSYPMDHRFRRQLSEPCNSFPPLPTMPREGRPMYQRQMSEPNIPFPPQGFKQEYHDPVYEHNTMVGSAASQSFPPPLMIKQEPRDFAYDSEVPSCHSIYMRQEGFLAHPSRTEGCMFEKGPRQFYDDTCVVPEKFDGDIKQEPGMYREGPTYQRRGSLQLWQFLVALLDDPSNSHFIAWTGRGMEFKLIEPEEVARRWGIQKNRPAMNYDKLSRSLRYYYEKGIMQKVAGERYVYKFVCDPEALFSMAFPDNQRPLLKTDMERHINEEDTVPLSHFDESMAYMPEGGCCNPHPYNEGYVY
# Chain of ETV5 (P41161 whole entry): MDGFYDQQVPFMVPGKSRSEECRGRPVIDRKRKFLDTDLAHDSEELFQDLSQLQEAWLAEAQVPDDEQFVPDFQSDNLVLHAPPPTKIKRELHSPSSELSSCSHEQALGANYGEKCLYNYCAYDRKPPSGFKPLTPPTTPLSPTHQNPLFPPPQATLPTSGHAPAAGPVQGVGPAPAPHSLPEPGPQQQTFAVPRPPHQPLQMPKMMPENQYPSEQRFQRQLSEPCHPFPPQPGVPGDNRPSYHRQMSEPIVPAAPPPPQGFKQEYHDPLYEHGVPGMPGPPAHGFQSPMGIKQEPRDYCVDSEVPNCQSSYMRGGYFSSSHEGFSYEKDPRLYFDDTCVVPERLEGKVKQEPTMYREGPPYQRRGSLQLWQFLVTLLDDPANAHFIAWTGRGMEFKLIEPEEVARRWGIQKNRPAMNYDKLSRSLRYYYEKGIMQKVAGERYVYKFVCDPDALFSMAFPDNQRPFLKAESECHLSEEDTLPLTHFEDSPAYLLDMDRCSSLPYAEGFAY
# Chain of HSF1 (Q00613 whole entry): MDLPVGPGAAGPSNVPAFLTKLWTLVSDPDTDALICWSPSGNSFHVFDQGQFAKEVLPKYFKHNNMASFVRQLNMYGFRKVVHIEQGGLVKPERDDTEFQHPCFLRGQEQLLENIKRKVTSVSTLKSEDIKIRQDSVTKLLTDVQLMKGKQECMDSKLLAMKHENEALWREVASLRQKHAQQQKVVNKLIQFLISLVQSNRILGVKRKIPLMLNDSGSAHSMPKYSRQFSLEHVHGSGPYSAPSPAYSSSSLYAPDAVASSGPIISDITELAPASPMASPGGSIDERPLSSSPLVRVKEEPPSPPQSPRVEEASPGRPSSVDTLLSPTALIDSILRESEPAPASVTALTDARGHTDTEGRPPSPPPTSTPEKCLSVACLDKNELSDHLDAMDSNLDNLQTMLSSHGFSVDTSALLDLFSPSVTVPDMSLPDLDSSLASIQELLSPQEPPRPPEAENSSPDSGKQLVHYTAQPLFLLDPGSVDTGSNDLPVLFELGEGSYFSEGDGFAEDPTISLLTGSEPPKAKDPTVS
# Chain of ELF4 (Q99607 whole entry): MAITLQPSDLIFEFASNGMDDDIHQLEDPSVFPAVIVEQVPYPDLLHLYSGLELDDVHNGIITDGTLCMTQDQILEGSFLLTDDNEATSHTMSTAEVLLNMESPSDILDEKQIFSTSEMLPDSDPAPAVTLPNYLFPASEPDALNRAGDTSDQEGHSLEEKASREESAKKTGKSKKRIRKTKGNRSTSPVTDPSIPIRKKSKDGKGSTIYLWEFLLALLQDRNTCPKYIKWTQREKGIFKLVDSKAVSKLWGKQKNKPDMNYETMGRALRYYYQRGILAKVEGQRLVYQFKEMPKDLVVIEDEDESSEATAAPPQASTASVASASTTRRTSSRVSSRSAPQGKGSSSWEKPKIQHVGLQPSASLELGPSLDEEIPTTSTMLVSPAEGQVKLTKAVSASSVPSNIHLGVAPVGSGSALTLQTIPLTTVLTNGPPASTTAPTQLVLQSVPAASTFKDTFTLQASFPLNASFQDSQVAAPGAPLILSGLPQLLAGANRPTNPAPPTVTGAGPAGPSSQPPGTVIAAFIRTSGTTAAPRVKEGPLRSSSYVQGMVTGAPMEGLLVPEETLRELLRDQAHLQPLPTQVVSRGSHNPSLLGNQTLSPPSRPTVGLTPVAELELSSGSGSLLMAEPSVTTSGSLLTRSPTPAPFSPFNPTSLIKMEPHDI
sequence,measurement,setting,value
AAACTG,binding signal,FLI1,"1.09 fold enrichment (6-mer frequency, TF over GST control)"
same,binding signal,ELK1,"1.11 fold enrichment (6-mer frequency, TF over GST control)"
same,binding signal,GABPA,"1.17 fold enrichment (6-mer frequency, TF over GST control)"
same,binding signal,ERG,"1.01 fold enrichment (6-mer frequency, TF over GST control)"
same,binding signal,ELF1,"1.09 fold enrichment (6-mer frequency, TF over GST control)"
same,binding signal,EHF,"1.06 fold enrichment (6-mer frequency, TF over GST control)"
same,binding signal,SPI1,"1.12 fold enrichment (6-mer frequency, TF over GST control)"
same,binding signal,SPIB,"1.1 fold enrichment (6-mer frequency, TF over GST control)"
same,binding signal,ELK3,"1.32 fold enrichment (6-mer frequency, TF over GST control)"
same,binding signal,FEV,"1.06 fold enrichment (6-mer frequency, TF over GST control)"
same,binding signal,ETV5,"1.09 fold enrichment (6-mer frequency, TF over GST control)"
same,binding signal,HSF1,"1.01 fold enrichment (6-mer frequency, TF over GST control)"
same,binding signal,SPIC,"1.07 fold enrichment (6-mer frequency, TF over GST control)"
same,binding signal,ELF4,"1.1 fold enrichment (6-mer frequency, TF over GST control)"
same,binding signal,ELK4,"1.06 fold enrichment (6-mer frequency, TF over GST control)"
same,binding signal,ETV2,"1.09 fold enrichment (6-mer frequency, TF over GST control)"
same,binding signal,ELF3,"1.01 fold enrichment (6-mer frequency, TF over GST control)"
same,binding signal,ETV1,"1.13 fold enrichment (6-mer frequency, TF over GST control)"
